# Screening data: PubChem BioAssay, several laboratories
# Sampled rows, rich in hits. Any-hit rate of the full collection: about 3.3%.
# MITF TRPM1 HTS – MITF TRPM1 promoter activation in melanoma cells. SK-MEL-5 TRPM1-promoter luciferase, 24 h; % of positive control, neutral wells = 0. activation, % at 12.5 µM. 300,000 tested, 0.75% active. AID 588334;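 active means mean activation of at least 80% with every replicate also reaching 80%; inconclusive means mean reaches 80% but some replicate falls short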;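 further: 0% = neutral control wells and 100% = parthenolide positive control wells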
# Statin myotox sup – suppression of simvastatin myotoxicity | C2C12 myotubes + simvastatin, ATP luminescence, 48 h; scaled: DMSO 0, geranylgeraniol control 100 | rescue of ATP level, % at 7.49 µM | 330,000 tested, 0.78% active | AID 602340;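 active means mean ATP rescue above about 67%, or every replicate alone reaching that limit, limit read from the data, passing the limit was not always enough; inconclusive means no clear call, values can overlap the other calls; inactive means mean under the limit and some replicate under it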;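 further: myotubes were challenged with 10 µM simvastatin during compound exposure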
# FXN GAA850 act – frataxin GAA850 promoter activation | HEK293 lucGAA850 FXN promoter luciferase reporter, 24 h; percent of 10 µM SAHA response | activation, % at 6 µM | 360,000 tested, 0.56% active | AID 540364;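 active means activation above the average of all compounds screened plus 3 SD, cutoff fixed separately per campaign, cut at about 7.5% in these data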;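 further: 0% = DMSO wells and 100% = 10 µM SAHA wells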
# esBAF inh – inhibitors of esBAF chromatin remodeling in mouse ES cells | Bmi1-luciferase knock-in reporter, 24 h; 100% = twice the neutral-well signal | reporter increase, % at 12.5 µM | 350,000 tested, 2% active | AID 602393; in the data active means activation above about 40%; inconclusive means no clear call, values can overlap the other calls;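 further: 0% = median of the plate's neutral control wells and 100% = double that signal; a rise in the Bmi1 reporter signal indicates esBAF inhibition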
# Wnt act – activators of Wnt/beta-catenin signaling. Wnt/beta-catenin reporter cell assay, activator, plate reader. activation, % at 9.35 µM. 300,000 tested, 1.2% active. AID 743398; in the data active means activation above about 30%, passing the limit was not always enough; inconclusive means no clear call, values can overlap the other calls;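 further: 0% = neutral control wells and 100% = positive control wells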
# * marks the source's active call; other numbers are inactive results; u = inconclusive; x = no result given.
SMILES,MITF TRPM1 HTS,Statin myotox sup,FXN GAA850 act,esBAF inh,Wnt act
CC1(C)CC(=O)C(N=Nc2ccc(F)cc2)=C(O)C1,9,x,2,x,44*
CO[C@H]1CN(C)C(=O)c2cc(NC(=O)C3CC3)ccc2OC[C@H](C)N(C(C)=O)C[C@@H]1C,x,11,x,-1,x
O=C(NC1CCCCC1)c1cc2cc(Br)ccc2o1,x,-5,4,56*,-1
C[C@H](CO)N1C[C@H](C)[C@H](CN(C)C)Oc2cc(C#Cc3cccnc3)ccc2S1(=O)=O,x,0,x,1,x
Nc1c(C(=O)N/N=C/c2cccnc2)cnn1-c1ccccc1,31,x,1,x,20
CC(=O)Nc1nonc1NC(=O)c1ccc(C(C)(C)C)cc1,x,-4,4,32,55*
CC(C)CC#Cc1ccc2c(c1)O[C@@H](CN(C)Cc1ccccc1F)[C@@H](C)CN([C@@H](C)CO)S2(=O)=O,x,48,x,-4,x
C[C@@H]1CN([C@H](C)CO)C(=O)c2cc(C#CC3CC3)cnc2O[C@@H]1CN(C)C(=O)c1ccccc1,x,1,x,4,x
Cc1cc(C(=O)Nc2ccc3c(c2)CCC3)ccc1[N+](=O)[O-],x,x,4,x,51*
CCCOc1cccc(C(=O)O)c1,-3,98*,-2,-4,-1
CC(C)NC(=O)N(C)C[C@@H]1Oc2c(NS(C)(=O)=O)cccc2C(=O)N([C@H](C)CO)C[C@@H]1C,x,-11,x,1,x
CC1CCCC(C)N1C(=O)c1cc(-c2ccc3c(c2)OCO3)on1 (stereo not given),95*,-3,4,56*,1
CCn1ncc(C(=O)Nc2cccc(Cl)c2)c1C,53,-5,4,53*,23
O=C(O)c1ccccc1SCc1cn2ccccc2n1,-4,x,3,x,-2
C[C@H](CO)N1C[C@H](C)[C@@H](CN(C)Cc2ccc(C(=O)Nc3ccccc3N)cc2)Oc2c(NC(=O)Nc3ccc4c(c3)OCO4)cccc2C1=O,x,11,x,1,x
CN(C)c1ccc2c(c1)[C@@H]1C[C@H](CC(=O)NCc3cccc(F)c3)O[C@H](CO)[C@@H]1O2,x,2,x,-3,x
C[C@@H]1CCCCO[C@@H](CN(C)S(=O)(=O)c2cn(C)cn2)[C@@H](C)CN([C@@H](C)CO)C(=O)c2cc(NS(=O)(=O)c3ccccc3)ccc2O1,x,x,x,-1,x
O=C(COC(=O)C1=COCCO1)Nc1cc(Cl)c(Cl)cc1Cl,7,2,2,-4,45*
C=CCn1c(=O)c2c(nc3n2CC(C)CN3Cc2ccccc2)n(C)c1=O (stereo not given),-1,6,3,-2,0
N#Cc1ccsc1NC(=O)CN1C(=O)NC2(CCCC2)C1=O,-1,18,2,45*,8
N#Cc1ccccc1NC(=O)c1ccc(-c2ccccc2Cl)o1,u,x,5,50*,-3
CO[C@@H]1CN(C)C(=O)c2cc(NS(=O)(=O)CC(F)(F)F)ccc2OC[C@H](C)N(C(=O)NC(C)C)C[C@@H]1C,x,-5,x,-5,x
CCOc1ccc(C(=O)NC2CCCCCCC2)cc1,79,x,3,x,42*
O=C(C[C@H]1C[C@H]2c3cc(NC(=O)Cc4ccncc4)ccc3O[C@H]2[C@@H](CO)O1)NCc1cccnc1,x,-5,x,-7,x
C[C@H](CO)N1C[C@H](C)[C@@H](CN(C)C(=O)c2ccc(F)cc2)Oc2cc(C3=CCCCC3)ccc2S1(=O)=O,x,-6,x,4,x
SMILES,MITF TRPM1 HTS,Statin myotox sup,FXN GAA850 act,esBAF inh,Wnt act
c1ccc(-c2ccc3sccc3n2)cc1,116*,x,3,x,48*
COc1ccc(NC(=O)c2cc(-c3ccccc3Cl)on2)cc1,x,-10,2,63*,u
O=C(Nc1ccccc1F)N[C@H]1CC[C@@H](CC(=O)N2CCCCC2)O[C@H]1CO,x,-7,x,-2,x
CSC(=S)N/N=C/c1ccc(N(C)C)cc1,33,x,2,x,10
COc1cccc(-c2ccc3c(c2)[C@H]2[C@H](CCN2C(=O)c2cccc(F)c2)[C@H](CO)N3)c1,x,-1,x,5,x
COc1ccc(O)c(-c2cc(-c3ccccc3Cl)[nH]n2)c1,x,-5,4,74*,13
